Sampled rows, rich in hits. Any-hit rate of the full collection: about 12%.
JMJD2A Tudor: qHTS Assay for Inhibitors of JMJD2A-Tudor Domain. Potency, µM (highest dose often 114 µM), most hits filed as inhibitors. AID 504339, 2011. 390,000 compounds, 4.4% hits. Lysine-specific demethylase 4A (Homo sapiens), O75164. AlphaScreen JMJD2A-Tudor / H3K4me3 peptide binding; further: nearly all actives have a fitted effect of over 50% in size
PLK1 PBD block: qHTS for Inhibitors of PLK1-PDB (polo-like kinase 1 - polo-box domain): Primary Screen | AID 720504, 2013 | Potency, µM, most hits filed as inhibitors | 360,000 compounds, 2.8% hits | Plk1 PBD binding of FITC phosphopeptide, fluorescence polarization | Serine/threonine-protein kinase PLK1 (Homo sapiens), P53350; further: series mostly up to about 57 µM; nearly all actives have a fitted effect of over 65% in size
G9a inh: qHTS Assay for Inhibitors of Histone Lysine Methyltransferase G9a; G9a H3K9 monomethylation, AlphaScreen, 2 h; Histone-lysine N-methyltransferase EHMT2 (Homo sapiens), Q96KQ7; Potency, µM (series often up to 102 µM), hits mostly inhibitors; 350,000 compounds, 8.8% hits; further: nearly all actives have a fitted effect of over 75% in size
Target sequence (Q96KQ7 913-1193 limits assumed): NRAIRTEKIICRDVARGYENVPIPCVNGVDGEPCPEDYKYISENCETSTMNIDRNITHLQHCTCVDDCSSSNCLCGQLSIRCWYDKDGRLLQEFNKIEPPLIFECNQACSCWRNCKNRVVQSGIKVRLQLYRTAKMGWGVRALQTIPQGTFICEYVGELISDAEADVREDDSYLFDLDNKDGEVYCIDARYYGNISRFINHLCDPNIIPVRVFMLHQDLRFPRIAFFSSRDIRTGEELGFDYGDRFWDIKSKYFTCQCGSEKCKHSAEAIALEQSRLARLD
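Quantitative HTS format: methyltransferase activity on a biotin-tagged H3K9 peptide is measured by AlphaScreen, using a rabbit anti-monomethyl-H3K9 antibody with streptavidin donor and anti-IgG acceptor beads. Final levels are 20 nM enzyme, 500 nM peptide, 20 uM SAM; 2 h RT.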
Sfp PPTase inh: qHTS Assay for Inhibitors of Bacillus subtilis Sfp phosphopantetheinyl transferase (PPTase). 310,000 compounds, 3.5% hits. Biochemical Sfp PPTase activity, qHTS. AID 1490, 2009. 4'-phosphopantetheinyl transferase ffp (Bacillus subtilis), Q9F4F7. Potency, µM, usual class: inhibitors;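 further: the enzyme is Sfp with the accession as filed and its product quenches rhodamine fluorescence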
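With Hepes-Na pH 7.6 buffer containing 10 mM MgCl2, Sfp (15 nM) modified BHQ-2-YbbR (12.5 uM) using rhodamine-CoA (5 uM). Two reads 30 minutes apart at 525/598 nm yielded each well's rate.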
BAZ2B block: qHTS Assay for Inhibitors of BAZ2B | Bromodomain adjacent to zinc finger domain protein 2B (Homo sapiens), Q9UIF8 | AlphaScreen BAZ2B-H3K14Ac peptide displacement | Potency, µM (series often up to 114 µM), usual class: inhibitors | 360,000 compounds, 4.4% hits; further: nearly all actives have a fitted effect of over 60% in size
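Compounds, titrated to a top concentration of 110 uM, were incubated 30 min at room temperature with preformed BAZ2B/acetyl-K14 H3 peptide complex (50 nM each). Proximity signal was measured by AlphaScreen after 20 min with beads.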
HP1b chromo inh: HTS for Inhibitors of HP1-beta Chromodomain Interactions with Methylated Histone Tails | 390,000 compounds, 0.56% hits | AlphaScreen HP1-beta / biotin-H3K9me3 peptide binding | Potency, µM (doses to about 114 µM), hits mostly inhibitors | AID 540317, 2011; further: nearly all actives have a fitted effect of over 70% in size
Target sequence (P83916 whole entry, looked up): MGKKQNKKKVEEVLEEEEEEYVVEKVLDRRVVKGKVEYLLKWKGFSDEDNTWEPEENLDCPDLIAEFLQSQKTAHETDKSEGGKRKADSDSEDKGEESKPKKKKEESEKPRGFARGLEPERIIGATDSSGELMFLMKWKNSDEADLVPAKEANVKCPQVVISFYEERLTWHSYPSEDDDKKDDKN
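AlphaScreen: HP1-beta (50 nM) preformed 30 min with biotin-H3(1-18)K9me3 peptide (50 nM) in PBS pH 7.4, 0.01% Tween-20. Compound added for 30 min at RT, then streptavidin donor/nickel chelate acceptor beads (10 ug/mL) for 30 min.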
Each line names hits and unclear results; the compound was inactive in the other large screens; ! = not active in a repeat. The call rests on the fitted dose curve; in most records, active means well fitted curve in the direction sought with a large enough effect; inconclusive means small, poorly fitted or top-dose-only effect, or another doubt; inactive means no such curve, though single readings can be large; an effect the other way counts as inactive or inconclusive.

CC(=O)Nc1ccc(NC(=O)CSc2nnc(NC(=O)c3ccc(Br)o3)s2)cc1	PLK1 PBD block inconclusive, G9a inh 16µM, BAZ2B block inconclusive
Cc1cc(C)c2sc(N(CCCN(C)C)C(=O)c3ccc(S(=O)(=O)N(C)C4CCCCC4)cc3)nc2c1	JMJD2A Tudor inconclusive, G9a inh 35µM, BAZ2B block inconclusive, HP1b chromo inh inconclusive (no result: Sfp PPTase inh)
CCO/C(C)=C1\N=C(c2ccc(Cl)cc2)OC1=O	PLK1 PBD block inconclusive, G9a inh 44.7µM
COc1ccc(C2NC(=O)NC(O)(C(F)(F)F)C2C(=O)c2ccccc2)cc1OC (stereo unspecified)	none
O=C(O)CC(NC(=O)C12CC3CC(CC(C3)C1)C2)c1cc([N+](=O)[O-])ccc1Cl (stereo unspecified)	JMJD2A Tudor 56µM, PLK1 PBD block inconclusive
O=C(O)c1cn(-c2ccc(F)cc2)c2cc(N3CCNCC3)c(F)cc2c1=O	JMJD2A Tudor 50µM, G9a inh inconclusive (no result: BAZ2B block)
O=C(c1ccc([N+](=O)[O-])o1)N1CCN(c2nc3c(F)cc(F)cc3s2)CC1	JMJD2A Tudor inconclusive, G9a inh 45µM (no result: Sfp PPTase inh)
COc1cccc([C@@H]2Nc3ccc(C(=O)O)cc3[C@@H]3C=CC[C@@H]32)c1OC	G9a inh inconclusive (no result: PLK1 PBD block, Sfp PPTase inh)
O=C1C2C3C=CC(C3=C(c3ccccc3)c3ccccc3)C2C(=O)N1Cc1ccccc1 (stereo unspecified)	PLK1 PBD block 67µM, G9a inh 39.8µM, Sfp PPTase inh 50.1µM
O=C(c1cccs1)c1no[n+]([O-])c1C(=O)c1cccs1	JMJD2A Tudor inconclusive, PLK1 PBD block inconclusive, G9a inh 10µM, Sfp PPTase inh 32µM, BAZ2B block inconclusive
CCOC(=O)C(=O)/C(C#N)=C/Nc1ccc(F)cc1	G9a inh 35.5µM, BAZ2B block inconclusive
CCc1ccc(C(=O)c2cn(CC(=O)Nc3ccc4c(c3)OCO4)c3ccc(Cl)cc3c2=O)cc1	none (no result: PLK1 PBD block, Sfp PPTase inh)
CCCc1ccc(OC(C)C(=O)Nc2sc3c(c2C(=O)OC)CCCCC3)cc1 (stereo unspecified)	G9a inh 7.94µM, HP1b chromo inh inconclusive (no result: PLK1 PBD block, Sfp PPTase inh)
CCCCNc1nc(=S)[nH]c2cc(OC)c(OC)cc12	JMJD2A Tudor inconclusive, Sfp PPTase inh inconclusive, BAZ2B block inconclusive
N#Cc1c(NCc2ccccc2)ccnc1Cl	none (no result: G9a inh, Sfp PPTase inh, BAZ2B block)
Cc1ccc(N=C2c3ccccc3C(=O)C2[N+](=O)[O-])cc1C (stereo unspecified)	G9a inh 39.8µM
O=C(CSc1ccc2nnc(CCNC(=O)c3ccccc3)n2n1)NCc1ccc(F)cc1	none
COc1ccccc1CN(Cc1cc2cc(C)cc(C)c2[nH]c1=O)Cc1nnnn1CC1CCCO1 (stereo unspecified)	none
CN(C1CCS(=O)(=O)C1)S(=O)(=O)c1cccs1 (stereo unspecified)	none (no result: Sfp PPTase inh)
COc1ccccc1NC1CCCCC1NS(=O)(=O)c1ccc(C)cc1 (stereo unspecified)	JMJD2A Tudor inconclusive (no result: G9a inh)
COc1cccc(C2CC(c3ccc(Br)cc3)=NN2C(=O)c2ccncc2)c1OC (stereo unspecified)	JMJD2A Tudor inconclusive, BAZ2B block 32µM
Cc1ccc(S(=O)(=O)/N=C2/NC(=O)/C(=C\c3ccccc3)S2)cc1	PLK1 PBD block 24µM (no result: G9a inh, Sfp PPTase inh, BAZ2B block)
Cc1nc(CCNC(=O)c2cc(COc3ccc(F)cc3Cl)on2)sc1C	Sfp PPTase inh 40µM (no result: G9a inh)
CS(=O)(=O)N1CCCC(C(=O)NCCN2CCC(Cc3ccccc3)CC2)C1 (stereo unspecified)	none
COc1ccc(NC(=O)C2CCN(C(=O)NC3CCCCC3)CC2)c(OC)c1	JMJD2A Tudor 79µM, PLK1 PBD block inconclusive (no result: BAZ2B block)
Cc1n[nH]c(=O)c2c(NC(=O)CSc3nc4ccccc4c(=O)n3-c3ccc(OC(F)F)cc3)oc(C)c12	none (no result: Sfp PPTase inh)
O=C(Nc1nc(-c2ccccn2)cs1)c1cc(S(=O)(=O)N2CCOCC2)ccc1F	JMJD2A Tudor 79µM, PLK1 PBD block inconclusive, G9a inh inconclusive, BAZ2B block 22µM (no result: Sfp PPTase inh)
COc1cc(NC(=O)c2noc3c2CCC3)c(OC)cc1Cl	JMJD2A Tudor 45µM, PLK1 PBD block inconclusive, G9a inh inconclusive, Sfp PPTase inh inconclusive, BAZ2B block 50µM, HP1b chromo inh inconclusive
CCc1ccc(C(=O)c2cn(CC(=O)Nc3cccc(OC)c3)c3ccc(OC)cc3c2=O)cc1	JMJD2A Tudor 11.2µM, G9a inh 10µM, BAZ2B block 50.1µM (no result: PLK1 PBD block, Sfp PPTase inh)
Cc1ccc(-c2nc(NC(=O)CSc3cc(C)c4ccccc4n3)ns2)cc1	JMJD2A Tudor inconclusive, PLK1 PBD block inconclusive, G9a inh 35µM, BAZ2B block 10µM!
O=C(/C=C/c1ccccc1[N+](=O)[O-])NCc1ccccc1Cl	none
CSCC[C@H](NC(=O)[C@H](CCCN=C(N)N)NC(=O)[C@@H]1CCCN1C(=O)[C@H](Cc1ccccc1)NC(=O)[C@H](C)NC(=O)[C@H](CC(C)C)NC(=O)[C@H](Cc1ccc(O)cc1)NC(=O)[C@H](CC(N)=O)NC(=O)[C@@H](N)CCSC)C(N)=O	none (no result: JMJD2A Tudor, PLK1 PBD block, G9a inh, BAZ2B block, HP1b chromo inh)
COc1cccc(-n2c(=O)c3c(C)c(C(=O)N(C)C)sc3n(CC(=O)Nc3ccc(C)cc3Cl)c2=O)c1	none (no result: PLK1 PBD block, Sfp PPTase inh)
CCOc1ccc(S(=O)(=O)NC2CCCCCC2)cc1	none
CCOc1cc(/C=N\NC(=O)C2C(=O)NCC2c2ccccc2)ccc1OC (stereo unspecified)	none
O=S(=O)(c1cccc2nsnc12)N1CCN(C/C=C/c2ccccc2)CC1	JMJD2A Tudor inconclusive, G9a inh inconclusive, BAZ2B block inconclusive
Cc1cc(C)cc(NC(=O)Nc2ccc(N3CCCCC3)cc2)c1	G9a inh 8.9µM, Sfp PPTase inh 50µM
CN(C)/C=C/C(=O)c1ccc(-c2ccc(Cl)cc2Cl)o1	G9a inh 45µM, BAZ2B block inconclusive
CN[C@@H]1[C@H](O[C@@H]2O[C@H](C)[C@@](O)(CO)[C@H]2O[C@H]2[C@H](O)[C@H](O)[C@H](N=C(N)N)[C@@H](O)[C@@H]2N=C(N)N)O[C@@H](CO)[C@H](O)[C@H]1O	G9a inh 10µM (no result: JMJD2A Tudor, PLK1 PBD block, BAZ2B block, HP1b chromo inh)
Cc1ccc(S(=O)(=O)N(C)C)cc1NC(=O)COC(=O)CN1C(=O)c2ccccc2C1=O	none (no result: Sfp PPTase inh)
Cc1cc(=O)oc2cc(OCC(=O)Nc3ccccc3C(N)=O)c(Cl)cc12	none

Bioassay records (PubChem)
